# According to the supplement of paper PMC9177965:
# Where “and” joins values, the source holds several entries; their conditions need not be identical. Identical values can stand only once.
# Tested on: HT29 sg-Ctrl (RNF43 wildtype)
# Assay: cell viability activity relative to DMSO (negative = inhibition); higher = more viable cells (less growth inhibition)
# Settings: 5 µM; 96 h
# Description: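 Broad Repurposing Library primary screen at a single dose of 5 uM. HT29 sg-Ctrl and HT29 RNF43 G659fs CRISPR-edited isogenic cells were seeded at 2500 cells/well in 384-well plates in duplicate and treated for 96 h. Viability was read by CellTiter-Glo and reported as % activity relative to DMSO, with MG132 as the positive control (negative = growth inhibition).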
row,SMILES,cell viability activity
1,O=C1/C(=C/c2ccccc2)C[C@@]2(O)C3Cc4ccc(O)c5c4[C@@]2(CCN3CC2CC2)[C@H]1O5,-66%
2,C/C(=C\c1csc(C)n1)[C@@H]1C[C@@H]2O[C@]2(C)CCC[C@H](C)[C@H](O)[C@@H](C)C(=O)C(C)(C)[C@@H](O)CC(=O)O1,-72.3%
3,Cc1sc2c(c1C)C(c1ccc(Cl)cc1)=N[C@@H](CC(=O)Nc1ccc(O)cc1)c1nnc(C)n1-2,-59.2%
4,C[C@]12CC[C@H](O)C[C@H]1CC[C@@H]1[C@@H]2CC[C@]2(C)[C@@H](C3=CC(=O)OC3)CC[C@]12O,-86.7%
5,O=C(C[C@H]1NCCC[C@@H]1O)Cn1cnc2cc(Br)c(Cl)cc2c1=O,-86.5%
6,CN(C)C(=S)SSC(=S)N(C)C,-69%
7,C[C@@H]1CC[C@@]2(OC1)O[C@H]1C[C@H]3[C@@H]4CC=C5C[C@@H](O[C@@H]6O[C@H](CO)[C@@H](O[C@@H]7O[C@@H](C)[C@H](O)[C@@H](O)[C@H]7O)[C@H](O)[C@H]6O[C@@H]6O[C@@H](C)[C@H](O)[C@@H](O)[C@H]6O)CC[C@]5(C)[C@H]4CC[C@]3(C)[C@H]1[C@@H]2C,-63.5%
8,C/C=C(\C)C(=O)N[C@@H](c1ccccc1)[C@@H](O)C(=O)O[C@H]1C[C@@]2(O)[C@@H](OC(=O)c3ccccc3)[C@@H]3[C@]4(OC(C)=O)CO[C@@H]4C[C@H](O)[C@@]3(C)C(=O)[C@H](OC(C)=O)C(=C1C)C2(C)C,-69.3%
9,CCNC(=O)C[C@@H]1N=C(c2ccc(Cl)cc2)c2cc(OC)ccc2-n2c(C)nnc21,-59.5%
10,COc1cc2cc(c1Cl)N(C)C(=O)C[C@H](OC(=O)C(C)C)[C@]1(C)O[C@@H]1[C@H](C)[C@@H]1C[C@@](O)(NC(=O)O1)[C@H](OC)/C=C/C=C(\C)C2,-61.7%
11,C[C@]12O[C@H](C[C@]1(O)CO)n1c3ccccc3c3c4c(c5c6ccccc6n2c5c31)CNC4=O,-84.6%
12,C[C@H]1CCC/C=C/[C@@H]2C[C@H](O)C[C@H]2[C@H](O)/C=C/C(=O)O1,-98.3% and -96.8%
13,COc1ccc(CCN2CCC(Nc3nc4ccccc4n3Cc3ccc(F)cc3)CC2)cc1,-3.92%
14,CC[C@@]1(O)C(=O)OCc2c1cc1n(c2=O)Cc2cc3ccccc3nc2-1,-91.5%
